This passage reports Nile Red retention ratio vs DMSO results from PubChem BioAssay AID588520 (NMMLSC, 2011).

Among all 1,700 compounds or so, about 65 (4%) were called active. These entries were drawn from the full list. Values without a mark were called inactive. Rule as the data show it: active = Nile Red retention ratio vs DMSO above about 190%; inactive = the rest.

This assay has as its system Candida albicans drug resistance protein 2 (Cdr2) efflux pump, expressed in S. cerevisiae. As to the kind of experiment: Cdr2 pump blockade via Nile Red retention – S. cerevisiae AD/CaCDR2, flow cytometry, cherry pick 1, singleplex, confirmation (AID 588520).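 Also: higher ratio means more blocking of Cdr2 efflux of the dye.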 Conditions: at 10 µM, active compounds read high.
Regarding `O=C(OCc1ccc(-c2ccccc2)cc1)c1cccc(O)c1`, the Nile Red retention ratio vs DMSO is 108%.
As to `CCNc1c(NS(=O)(=O)c2ccc(C3CCCCC3)cc2)c(=O)oc2ccccc12`, the Nile Red retention ratio vs DMSO is 98.7%.
Regarding `CCOc1ccc(/C=C2\SC(=S)N(NC(=O)c3ccncc3)C2=O)cc1OC`, the Nile Red retention ratio vs DMSO is 105%.
In the case of `COc1ccccc1NC(=O)C1CCCN1S(=O)(=O)c1ccc(Cl)cc1` (centres undefined) it was 99.7%.
Consider `Cc1cccc(NC(=O)COc2ccccc2C)n1`, for which the Nile Red retention ratio vs DMSO was 95.6%.
With `Cc1nc2c(C(=O)NCc3ccc4c(c3)OCO4)c[nH]n2c(=O)c1Cc1ccccc1F`, the Nile Red retention ratio vs DMSO was 108%.
In the case of `COc1ccc(C(=O)NC2CCCc3c2cnn3-c2cccc(C)c2C)c(OC)n1` (centres undefined) it was 93.2%; in that of `CSCCC(NS(=O)(=O)c1ccc(C)cc1)C(=O)N1CCCC1` (centres undefined), 89.3%; in that of `COc1ccc(C(=O)NC2CC(C)(C)Cc3c2cnn3-c2ccccc2)c(OC)c1` (centres undefined), 100%.
`Cc1c(CCOC(=O)CC23CC4CC(CC(C)(C4)C2)C3)sc[n+]1Cc1ccc([N+](=O)[O-])cc1`: the Nile Red retention ratio vs DMSO is 821% (active).
Under `Cc1cc(C)cc(NC(=O)C(OC(=O)c2ccc(O)cc2)c2ccccc2)c1` (centres undefined) stands 101%; under `COc1cccc(NC(=O)CN(C)C(=O)/C=C/c2cc(OC)ccc2OC)c1`, 97.5%; under `COc1ccc(/C=C(\C#N)c2c[nH]c3ccccc23)cc1`, 98.5%.
As for `O=C(CSc1nnc(-c2cccnc2)n1Cc1ccco1)c1ccc(Cl)c(Cl)c1`, the Nile Red retention ratio vs DMSO is 107%.
Consider `CC(/C=N/NC(=O)c1cc(-c2ccc3ccccc3c2)n[nH]1)=C\c1ccco1`, for which the Nile Red retention ratio vs DMSO was 95.4%.
Turning to `O=C(CNC(=O)c1ccc(-c2ccccc2)cc1)OCc1ccc(Cl)cc1`, the Nile Red retention ratio vs DMSO is 120%.
Take `CC1CCc2c(sc(NC(=O)c3ccc(Cn4cc(Br)cn4)o3)c2C(N)=O)C1` (centres undefined): the Nile Red retention ratio vs DMSO was 108%.
On to `CCc1ccc(NC(=O)Cn2ncn3c(cc4ccccc43)c2=O)cc1`, for which the Nile Red retention ratio vs DMSO is 101%.
As to `Cc1cc(C(=O)Nc2ccc(C)c(S(=O)(=O)N3CCOCC3)c2)c2ccccc2n1`, the Nile Red retention ratio vs DMSO is 83.1%.
As to `O=C(Cn1c(COc2ccccc2)nc2ccccc21)Nc1cc(Cl)c(Cl)cc1Cl`, the Nile Red retention ratio vs DMSO is 110%.
Under `O=C(Cc1ccccc1)NCC1OCCc2ccccc21` (centres undefined) stands 117%.
Consider `Cc1ccc(/C=C(\C#N)C(=O)Nc2cccc3ncccc23)o1`, for which the Nile Red retention ratio vs DMSO is 93%.
For the compound `COc1ccc(C(=O)NC(=S)Nc2ccc(N3CCCC3)cc2)cc1OC`, the Nile Red retention ratio vs DMSO was 95.1%.
Regarding `Cc1ccc2[nH]c3c(=O)n(CC(=O)NCCc4ccc(Cl)cc4)ncc3c2c1`, the Nile Red retention ratio vs DMSO was 137%.
Consider `O=C(/C=C/c1c(Cl)cccc1Cl)NCc1ccccc1`, for which the Nile Red retention ratio vs DMSO was 102%.
On to `O=C(Nc1ccc(NC(=O)c2cccs2)cc1)c1ccc2ccccc2c1`, for which the Nile Red retention ratio vs DMSO is 108%.
With `CCCCCCCCCCCCCCCC(=O)OC/C=C(C)/C=C/C=C(C)/C=C/C1=C(C)CCCC1(C)C`, the Nile Red retention ratio vs DMSO was 123%.
Take `CCCc1nc(N2CCN(C)CC2)c2sc(=S)n(-c3ccccc3)c2n1`: the Nile Red retention ratio vs DMSO was 99.6%.
In the case of `COc1ccc(-c2sc3ccccc3c2-c2ccc(OCCN3CCOCC3)cc2)cc1` it was 101%.
As to `CC12CCC(C(=O)N(c3cccc(Cl)c3)C1=O)C2(C)C` (centres undefined), the Nile Red retention ratio vs DMSO was 110%.
In the case of `Cc1ccc(Cn2nnc3c(=O)[nH]c(C4CCN(S(=O)(=O)/C=C/c5ccccc5)CC4)nc32)cc1` it was 93%.
Under `COc1ccccc1CSc1ncc(-c2ccc([N+](=O)[O-])cc2)[nH]1` stands 87.5%.
On to `CCNC(=O)c1c(O)c2cccc3c2n(c1=O)CC3`, for which the Nile Red retention ratio vs DMSO is 107%.
In the case of `CN1CCN(S(=O)(=O)c2ccc(NC(=S)NC(=O)C3CC3)cc2)CC1` it was 103%; in that of `Cc1ccc(N=C2NC(=O)/C(=C/C=C/c3ccco3)S2)cc1C`, 114%.
Regarding `Cc1csc(NC(=O)c2ccc(-c3ccc(Cl)cc3Cl)o2)n1`, the Nile Red retention ratio vs DMSO is 104%.
In the case of `COc1ccc(C(=O)C2CCCN(Cc3cccn3-c3ccccn3)C2)c(C)c1` (centres undefined), the Nile Red retention ratio vs DMSO was 98.5%.
Under `C[n+]1ccc(/C=C/c2c[nH]c3ccccc23)cc1` stands 140%; under `O=C(CCCCCn1c(=O)[nH]c2ccccc2c1=O)NCCc1c[nH]c2ccccc12`, 96.3%; under `O=S(=O)(c1ccccc1)N1CCc2ccccc21`, 83.1%.
In the case of `O=C(NCc1ccccc1)C(=O)NCC1OCCN1S(=O)(=O)c1ccc(Br)cc1` (centres undefined) it was 84.8%; in that of `CCn1c(/C=C/c2ccc([N+](=O)[O-])o2)nc2ccccc2c1=O`, 212% (active); in that of `CCCc1nnc(SCC(=O)Nc2ccc(C(=O)OCC)cc2)o1`, 133%.
As to `COc1ccc2[nH]c3c(C)c4cc[n+](C)cc4c(C)c3c2c1`, the Nile Red retention ratio vs DMSO is 97.2%.
Consider `CC(/C=C/c1ccccc1)=N\NC(=O)C1CC1(C)c1ccccc1` (centres undefined), for which the Nile Red retention ratio vs DMSO was 94%.
As for `CCOc1ccccc1/C=c1\sc2nc(-c3ccco3)nn2c1=O`, the Nile Red retention ratio vs DMSO was 116%.
Consider `CN(C)S(=O)(=O)c1cc(C(=O)Nc2ccn(C)n2)c(Cl)cc1Cl`, for which the Nile Red retention ratio vs DMSO was 99.3%.
In the case of `Cc1nn(C)cc1C(=O)Nc1ccccc1Br`, the Nile Red retention ratio vs DMSO is 104%.
On to `C/C(N)=C(/C#N)C(=O)COC(=O)c1cc(-c2cccc(Br)c2)nc2ccccc12`, for which the Nile Red retention ratio vs DMSO is 110%.
Turning to `Cc1ccc(Cn2c(C)nc3c(c2=O)c2nc4ccccc4nc2n3Cc2ccco2)cc1`, the Nile Red retention ratio vs DMSO was 104%.
For `COc1ccc(NC(=S)N2CCc3cc(OC)c(OC)cc3C2)cc1`, the Nile Red retention ratio vs DMSO was 99.3%.
For `CCOc1ccc2nc(Cl)c(C3CC(c4ccccc4)=NN3C(=O)c3cccs3)cc2c1` (centres undefined), the Nile Red retention ratio vs DMSO was 131%.
As for `CN=C(c1ccccc1)c1c(C)cccc1C`, the Nile Red retention ratio vs DMSO was 107%.
Turning to `COc1ccccc1/C=C/C=N/n1c(-c2ccc(Cl)cc2Cl)n[nH]c1=S`, the Nile Red retention ratio vs DMSO was 119%.
In the case of `CCOC(=O)c1c(NC(=S)NC(=O)c2ccco2)sc2c1CCCC2`, the Nile Red retention ratio vs DMSO was 95.4%.
Consider `O=C(Cc1ccc(Br)cc1)N1CCN(c2ccccn2)CC1`, for which the Nile Red retention ratio vs DMSO was 85.2%.
`CSCCC(NC(=O)COc1ccccc1)C(=O)OCCOc1ccc(Br)cc1` (centres undefined): the Nile Red retention ratio vs DMSO was 91.4%.
Under `Cc1ccc(OCc2cc(C(=O)N(C)CCc3ccccc3)no2)cc1C` stands 97.7%.
Consider `NNC(=O)COc1ccc(C2SCCS2)cc1`, for which the Nile Red retention ratio vs DMSO was 98.5%.
Regarding `CCCCCC(=O)Nc1ccc(C(=O)N/N=C/c2ccc([N+](=O)[O-])cc2)cc1`, the Nile Red retention ratio vs DMSO is 105%.
Consider `CCOc1ccc(C2/C(=C(/O)c3ccc4c(c3)CC(C)O4)C(=O)C(=O)N2CCCn2ccnc2)cc1` (centres undefined), for which the Nile Red retention ratio vs DMSO was 94.1%.
Take `CCOC(=O)CNC(=O)CSc1nnnn1-c1cc(C)ccc1C`: the Nile Red retention ratio vs DMSO is 102%.
As to `Cc1ccc2c(c1)NC(=O)[C@@]1(C)[C@@H](c3ccccc3)[C@H]3COc4ccc(Cl)cc4[C@@H]3N1C2=O`, the Nile Red retention ratio vs DMSO is 102%.
For the compound `C=CCC[C@@H](Cc1ccc(F)cc1)C(=O)OC[C@H](Cc1c[nH]c2ccccc12)NC(=O)[C@@H](CC=C)CC(=O)N(CCO)Cc1ccccc1`, the Nile Red retention ratio vs DMSO is 123%.
On to `CC[n+]1cc(C)ccc1/C=C/c1ccc(N(C)C)cc1`, for which the Nile Red retention ratio vs DMSO is 118%.
Turning to `Cc1oc2cc3oc(=O)ccc3cc2c1C`, the Nile Red retention ratio vs DMSO was 107%.
Turning to `O=C(CN1C(=O)C2C3CCC(C3)C2C1=O)Oc1ccc2ccccc2c1` (centres undefined), the Nile Red retention ratio vs DMSO is 105%.
Turning to `Cc1cc(/C=N/NC(=O)CC2(C)OCCO2)c(C)n1-c1ccc(Cl)c(Cl)c1`, the Nile Red retention ratio vs DMSO is 101%.
For the compound `CCCCOc1ccc(C(=O)NCC(=O)OCC(=O)c2c(N)n(C)c(=O)n(C)c2=O)cc1`, the Nile Red retention ratio vs DMSO was 103%.
`O=C1NC(=O)C2C1C(c1ccc([N+](=O)[O-])cc1)=NN2Cc1ccccc1` (centres undefined): the Nile Red retention ratio vs DMSO was 112%.
On to `Cc1nn(C)cc1N1C(=O)c2cccc3c(N)ccc(c23)C1=O`, for which the Nile Red retention ratio vs DMSO is 106%.
In the case of `CC(C)C(=O)N1CCC2(CC1)Oc1ccc(F)cc1C(=O)C21CC(c2ccccc2)=NO1` (centres undefined) it was 102%.
Under `CCCCN1C(=O)/C(=C/C=C2/C=Cc3ccccc3N2CC)SC1=S` stands 108%.
Turning to `COc1ccc(S(=O)(=O)N2CCOC2CNC(=O)C(=O)NCc2ccc(F)cc2)cc1` (centres undefined), the Nile Red retention ratio vs DMSO is 114%.
